Results filed as inconclusive are left out. More than one record can exist for a structure, and the calls need not agree. Calls of active or inactive are those of the source. Rule for the calls, unless noted: active = hit-call score of the fitted dose curve at least 0.9, where 1 is the maximum; inactive = score below 0.9.
Tests used:
[1] = CCTE_Shafer_MEA_acute_interburst_interval_mean: CCTE's Neural Acute Assay for Mean Interburst Interval, Shafer Lab (AID 2284016);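 note: percent change of mean interburst interval versus each well's own pre-dose baseline; curves fitted for decrease in interburst interval relative to DMSO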
Summary of the method: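 Percent change in mean single-electrode interburst interval was calculated per well from 40 min recordings before and after compound (0.03-40 uM). Recordings were made at 37 C on rat cortical cultures at DIV 13 or 15, with spikes detected at 8x rms threshold.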

[2] = CCTE_Shafer_MEA_acute_per_network_burst_spike_number_mean: CCTE's Neural Acute Assay for Average Number of Spikes in a Network Burst, Shafer Lab (AID 2284019);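 for AC50: curve fitted for loss of signal so actives reduce spikes per network burst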
Summary of the method: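 Read-out is mean spike count per network burst, taken as percent change between a 40-min pre-exposure and a 40-min post-exposure recording per well. Rat primary cortical neurons on MEAs at 37 C, DIV 13 or 15; compounds at 0.03-40 uM.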

[3] = CCTE_Shafer_MEA_acute_per_network_burst_spike_number_std: CCTE's Neural Acute Assay for Standard Deviation of Number of Spikes in a Network Burst, Shafer Lab (AID 2284020);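 note: fitted for decrease in spike-number SD versus DMSO so actives lower it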
Summary of the method: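 Spontaneous network activity of primary rat cortical neurons is recorded extracellularly before and after a 40-min compound exposure (0.03-40 uM) at 37 C. The endpoint is the well's percent change in burst spike-number SD.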

[4] = CCTE_Shafer_MEA_acute_per_network_burst_electrodes_number_mean: CCTE's Neural Acute Assay for Mean Number of Electrodes in a Network Burst, Shafer Lab (AID 2284021);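 note: curves fitted for decreases only so hits reduce electrodes per burst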
Summary of the method: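 Primary rat cortical networks, mwMEA, 37 C. 20 min stabilization, 40 min baseline, compound 0.03-40 uM, 40 min re-record. Wells need >=10 active electrodes; percent change per well, negative fitting direction.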

[5] = CCTE_Shafer_MEA_acute_cross_correlation_area: CCTE's Neural Acute Assay for Area of Cross Correlation, Shafer Lab (AID 2284024);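 note: area under pooled inter-electrode spike cross-correlation near zero lag as percent change from own baseline; curves fitted for loss of cross-correlation area so actives lower synchrony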
Summary of the method: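 Plates equilibrated 20 min at 37 C, then 40 min baseline was recorded, compound was added (0.03-40 uM), and a further 40 min was recorded. Wells needed ≥10 active electrodes (≥5 spikes/min) on exposure day.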

[6] = CCTE_Shafer_MEA_acute_cross_correlation_HWHM: CCTE's Neural Acute Assay for Cross Correlation at Half Width at Half Maximum, Shafer Lab (AID 2284026);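 note: percent change per well from pre-dose baseline in spike cross-correlogram half width; hits are a decrease in cross-correlogram half width relative to DMSO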
Summary of the method: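 Rat cortical neuron cultures on microelectrode arrays were equilibrated 20 min at 37 C, recorded 40 min at baseline, then 40 min after compound addition (0.03-40 uM, ≥3 wells). Spikes were detected at 8x rms noise after 300-5000 Hz band-pass filtering.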

[7] = CCTE_Shafer_MEA_acute_synchrony_index: CCTE's Neural Acute Assay for Synchrony, Shafer Lab (AID 2284027);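 note: fitted for loss of signal so actives lower synchrony relative to DMSO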
Summary of the method: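 Readout is percent change in the unitless network synchrony index (0 low, 1 high) between a 40-min baseline and a 40-min recording in compound. Cultures were primary rat cortical neurons on MEAs, treated at 0.03-40 uM on DIV 13 or 15.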

[8] = target: Estrogen receptor (Homo sapiens) (UniProt P03372); assay: CCTE_Deisenroth_AIME_96WELL_LUC_Active: CCTE's 96-well Estrogen Receptor Transactivation Assay with AIME metabolic competence (ERTA luciferase; metabolism positive), Deisenroth Lab (AID 2284023; active = hit-call score of the fitted dose curve at least 0.9, where 1 is the maximum)
Sequence of Estrogen receptor (Homo sapiens) (P03372 whole entry, looked up): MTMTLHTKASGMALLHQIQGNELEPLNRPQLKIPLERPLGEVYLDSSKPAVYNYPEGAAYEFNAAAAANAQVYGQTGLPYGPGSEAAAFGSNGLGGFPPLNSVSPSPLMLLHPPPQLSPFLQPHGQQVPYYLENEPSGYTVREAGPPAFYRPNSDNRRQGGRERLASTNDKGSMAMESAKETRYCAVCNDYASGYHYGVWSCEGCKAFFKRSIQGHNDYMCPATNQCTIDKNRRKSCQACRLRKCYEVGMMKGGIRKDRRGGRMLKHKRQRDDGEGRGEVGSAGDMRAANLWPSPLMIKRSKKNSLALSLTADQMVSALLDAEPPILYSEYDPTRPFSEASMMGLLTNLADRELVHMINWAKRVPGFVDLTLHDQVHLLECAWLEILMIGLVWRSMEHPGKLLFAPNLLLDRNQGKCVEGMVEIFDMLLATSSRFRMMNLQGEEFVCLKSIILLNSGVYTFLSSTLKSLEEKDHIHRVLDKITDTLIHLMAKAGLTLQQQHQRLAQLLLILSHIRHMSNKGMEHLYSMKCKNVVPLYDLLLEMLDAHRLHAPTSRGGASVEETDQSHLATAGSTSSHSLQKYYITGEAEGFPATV
Summary of the method: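 Chemicals pre-incubated 2 h with alginate-immobilized phenobarbital/beta-naphthoflavone-induced male Sprague Dawley rat liver S9, then medium transferred to VM7Luc4E2 cells for 24 h luciferase read-out. 10-point series 0.002 - 200 uM; fitted relative to 17beta-estradiol.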

[9] = target: Estrogen receptor (Homo sapiens) (UniProt P03372); assay: CCTE_Deisenroth_AIME_96WELL_LUC_Inactive: CCTE's 96-well Estrogen Receptor Transactivation Assay without AIME metabolic competence (ERTA luciferase; metabolism negative), Deisenroth Lab (AID 2284025; active = hit-call score of the fitted dose curve at least 0.9, where 1 is the maximum)
Summary of the method: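 VM7Luc4E2 breast cells, luciferase read 24 h after dosing with medium pre-incubated 2 h on alginate-water lids (metabolism negative). 10-point series 0.002–200 uM, single technical replicate, n≥4; fit relative to 17beta-estradiol.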

[10] = CCTE_Deisenroth_AIME_96WELL_CTox_Active: Cytotoxicity Assessment (CTOX) in CCTE's 96-well Estrogen Receptor Transactivation Assay with AIME metabolic competence (metabolism positive), Deisenroth Lab (AID 2284028; active = hit-call score of the fitted dose curve at least 0.9, where 1 is the maximum)
Summary of the method: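 Chemicals (0.002–200 uM) were first incubated 2 h with alginate-immobilized phenobarbital/beta-naphthoflavone-induced male rat liver S9; conditioned medium then went onto VM7Luc4E2 cells for 24 h, with viability read by protease-substrate fluorescence, fitted bidirectionally.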

Measured: AC50

CCn1cc(C(=O)O)c(=O)c2ccc(C)nc21
active: [5] 0.003 µM
not listed: [8] | [9] | [10]
inactive: all other assays above

CC(C)CCCC(C)(C)O
not listed: [8] | [9] | [10]
inactive: all other assays above

c1ccc(Cc2ccccc2)cc1
inactive: [9]
active: [8] 74.4 µM

CCCO[Si](OCCC)(OCCC)OCCC
active: [1] 15 µM | [6] 0.0212 µM
inactive: [2] | [3] | [4] | [5] | [7]

C[C@]12CC[C@@H]3c4ccc(O)cc4CC[C@H]3[C@@H]1CC[C@@H]2O
inactive: [10]

C#C[C@]1(O)CC[C@H]2[C@@H]3CCc4cc(O)ccc4[C@H]3CC[C@@]21C
active: [10] 135 µM

CC/C(=C(\c1ccccc1)c1ccc(OCCN(C)C)cc1)c1ccccc1
active: [1] 3.74 µM | [3] 18.3 µM | [6] 16.4 µM | [7] 14.8 µM | [10] 7.84 µM
inactive: [1] | [2] | [3] | [4] | [5] | [6] | [7]

CC(=O)c1ccc(C)cc1
not listed: [8] | [9] | [10]
inactive: all other assays above

CCCCN(CCO)CCO
inactive: [3] | [4] | [5] | [6] | [7]
active: [1] 24.1 µM | [2] 15 µM

O=C(c1ccc(OCCN2CCCCC2)cc1)c1c(-c2ccc(O)cc2)sc2cc(O)ccc12
inactive: [1] | [4] | [5]
active: [2] 4.05 µM | [3] 33.9 µM | [6] 32.7 µM | [7] 36.8 µM

CCCCOCCOCCO
not listed: [8] | [9] | [10]
inactive: all other assays above

N[C@@H](CCC(=O)O)C(=O)O
not listed: [8] | [9] | [10]
inactive: all other assays above

c1ccc(OCCOc2ccccc2)cc1
not listed: [8] | [9] | [10]
inactive: all other assays above

CC(C)(CO)CO
not listed: [8] | [9] | [10]
inactive: all other assays above

Source: PubChem BioAssay (EPA / NIEHS)
